Shown are actives, neighbours in structure and some others; about 2.6% of the full set was active somewhere.
Cruzain Triton – cruzain (T. cruzi) inhibition with detergent; AID 1478; Potency, µM, for inactives: max response, negative = inhibition, actives largely listed as inhibitors; purified cruzain, Z-FR-AMC fluorescence, 0.01% Triton; 0.43% of 200,000 active; P25779;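 also: plate controls were neutral wells for no effect and buffer without enzyme for full effect; nearly all actives have a fitted effect of over 40% in size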
Target sequence (P25779 123-467 limits assumed): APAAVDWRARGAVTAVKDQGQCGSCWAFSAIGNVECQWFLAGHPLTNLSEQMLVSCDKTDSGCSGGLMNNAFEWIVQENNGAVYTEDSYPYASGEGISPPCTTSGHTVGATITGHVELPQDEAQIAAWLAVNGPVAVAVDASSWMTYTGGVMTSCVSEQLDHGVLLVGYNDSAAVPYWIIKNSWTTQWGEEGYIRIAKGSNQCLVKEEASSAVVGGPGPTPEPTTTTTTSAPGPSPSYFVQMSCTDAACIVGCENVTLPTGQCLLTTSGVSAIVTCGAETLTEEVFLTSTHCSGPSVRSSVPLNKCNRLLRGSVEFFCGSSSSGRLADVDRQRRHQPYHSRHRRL
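Cruzain (1.5 nM) preincubated 15 min at RT with compound in 100 mM sodium acetate pH 5.5, 5 mM DTT, 0.01% Triton X-100. Reaction started with 2 uM Z-FR-AMC; AMC fluorescence (ex 360/em 450 nm) change over 60 s gave rate.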
Cruzain noTriton – cruzain (T. cruzi) inhibition without detergent. purified cruzain, Z-FR-AMC fluorescence, no detergent. Potency, µM, without a hit: max response, negative = inhibition, most hits filed as inhibitors. 2.3% of 200,000 active;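 also: plate controls were enzyme without inhibitor for no effect and buffer without enzyme for full effect; nearly all actives have a fitted effect of over 40% in size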
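Purified cruzain at 1.5 nM, pre-incubated 15 min with compound at room temperature in 100 mM sodium acetate pH 5.5, 5 mM DTT, 0.00005% Triton X-100. Reaction started with 2 uM Z-FR-AMC; AMC fluorescence increase over 60 s gives rate.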
An asterisk follows results filed as active; ? = inconclusive; ! = a repeat was not active. Calls follow the shape of the dose curve; as a rule, active = well fitted curve in the direction sought with a large enough effect; inconclusive = small, poorly fitted or top-dose-only effect, or another doubt; inactive = no such curve, though single readings can be large; an effect the other way counts as inactive or inconclusive. Potency is read from the fitted curve at half-maximal effect.

SMILES | Cruzain Triton | Cruzain noTriton
COc1ccc(/C=C/C(=O)Nc2cc(C)nn2-c2nc3ccccc3n2Cc2cccc([N+](=O)[O-])c2)cc1 | 0.0% | 7.94µM*
CC(Sc1nc2c([nH]c3ccccc32)c(=O)n1-c1ccccc1)c1ccccc1 (stereo not drawn) | -2.5% | 7.94µM*
O=C(Nc1cccnc1Cl)C1c2ccccc2Oc2ccccc21 | 2.6% | 1.0%
C#CCn1c(=NC(=O)c2ccc(Br)s2)sc2cc(NC(C)=O)ccc21 | -11.8% | -18.1%
COc1ccc(CNC(=O)c2cnc3sc(N4CCCC4)nn3c2=O)cc1OC | -3.6% | -6.7%
Nc1nonc1C(=O)N/N=C/c1ccc(-c2cccc([N+](=O)[O-])c2)o1 | -11.3% | -16.2%
Cc1ccc(NC(=O)c2c(C)oc3ncn(CC(C)C)c(=O)c23)nc1 | -1.5% | -6.1%
COCCN1C(=O)c2[nH]nc(-c3ccccc3O)c2C1c1ccc(Cl)c(Cl)c1 (stereo not drawn) | -15.8% | -26.8%
O=[N+]([O-])c1ccc(S(=O)(=O)N2CCn3cccc3C2c2ccccc2F)cc1 (stereo not drawn) | -8.0% | ?
Cc1ccc(S(=O)(=O)c2cn(CC(=O)Nc3ccc(C)c(Cl)c3)c3ccc(C)cc3c2=O)cc1 | -3.2% | ?
CCCCC(=O)Nc1ccc2nc(SCC(=O)N3CCc4ccccc43)sc2c1 | -3.1% | -18.6%
O=C(NCc1cccc(F)c1)c1cccc(NC(=O)c2nsc3ccccc23)c1 | -0.5% | ?
Cc1ccc(CCNC(=O)c2ccc(CNS(=O)(=O)c3ccc(F)cc3)cc2)cc1 | 0.1% | -4.6%
Cc1cccc(-n2c(C)cc(/C=C3/C(=N)N4C(c5ccccc5)=CSC4=NC3=O)c2C)c1 | -3.5% | 5.01µM*
CCOC(=O)C1=C(C)NC(=S)NC1c1ccc(OC(=O)c2ccco2)cc1 (stereo not drawn) | -7.9% | ?
Cc1cc(S(=O)(=O)N2CCN(Cc3noc(CCC(=O)N4CCCCC4)n3)CC2)ccc1F | -1.2% | ?
CC1Cc2ccccc2N1Cc1cc(=O)n2ccsc2n1 (stereo not drawn) | -1.8% | ?
Cc1nn(-c2ccc(F)cc2)c(-n2cccc2)c1C(=O)N1CCN(c2ccccc2F)CC1 | -3.5% | 6.3%
CC(=O)Nc1ccc(-c2csc(NC(=O)CCCc3cccs3)n2)cc1 | -5.5% | 10µM*
COc1ccccc1N1CCN(C(=O)CSc2ncnc3scc(-c4ccccc4)c23)CC1 | 0.2% | 6.5%
CCc1cccc(C)c1NC(=O)CSc1nc(-c2ccccc2F)nc2nc[nH]c12 | -4.2% | ?
COc1ccc(NC(=O)C2CCCN(S(=O)(=O)c3ccc4c(c3)CCCC(=O)N4)C2)cc1OC (stereo not drawn) | -1.8% | 4.4%
Cc1cccc(-n2c(N)cc(=O)nc2SCC(=O)Nc2nnc(C)s2)c1 | ? | 25.1µM*
O=C(Nc1ccc2c(c1)CCC2)c1cc(S(=O)(=O)Nc2ccc(F)cc2)c(Cl)cc1Cl | -0.8% | 20µM*
CC1=CC(C)(C)N(C(=O)CN2C(=O)c3ccccc3C2=O)c2ccc(C)cc21 | -5.4% | -6.7%
SMILES | Cruzain Triton | Cruzain noTriton
Cc1ccc(Cl)cc1NC(=O)Nc1cn(CC(C)C)c(=O)c2ccccc12 | -11.7% | 0.2%
CC(C)=CCCC1(C)C=Cc2c(c(C)cc3c2[nH]c2ccccc23)O1 (stereo not drawn) | -3.6% | -29.5%
CC1(C)Oc2ccc(/C=C/C(=O)N3CCOCC3)c(O)c2C(N2CCOCC2)C1O (stereo not drawn) | -8.0% | 2.3%
Clc1ccc(/C=C/c2nc3ccccc3[nH]2)cc1 | -20.4% | 15.8µM*
COc1ccccc1C(=O)Nc1ccc(C(=O)OCc2cc(=O)n3nc(C)sc3n2)cc1 | 6.5% | 0.1%
O=C(CCC(=O)c1ccc(F)cc1)Nc1ccccc1Cl | -2.6% | -10.5%
O=C(CSc1nncn1-c1ccccc1)Nc1cc(Cl)cc(Cl)c1 | -2.0% | 25.1µM*
CCOC(=S)NC(=O)c1sc2ccccc2c1Cl | -3.8% | 7.3%
Cc1ccc2nc(C3CCCN(C(=O)NCc4ccccc4)C3)[nH]c2c1 (stereo not drawn) | ? | 6.31µM*
OCCCNC(=S)Nc1ccc2nc(-c3ccccn3)c(-c3ccccn3)nc2c1 | -3.9% | -13.4%
CCC1CCCCN1c1ccc([N+](=O)[O-])cc1/C=N/NC(=O)Cn1c2ccccc2c(=O)c2ccccc21 (stereo not drawn) | -1.0% | 6.31µM*
O=C(N/N=C/c1ccc(Br)s1)c1cccc([N+](=O)[O-])c1 | -13.8% | 20µM*
N#Cc1c(NC(=S)NC(=O)c2ccccc2)sc2c1CCN(CCc1ccccc1)C2 | -15.2% | 15.8µM*
CCOc1ccc2c(c1)nc(SCC(=O)c1cccs1)n2C | -1.7% | 9.6%
COc1ccc(N2CCN(Cc3cc(=O)oc4cc5c(cc34)CCCC5)CC2)cc1 | 0.0% | 12.6µM*
COc1cc2c(cc1O)CC1c3c(cc(O)c(OC)c3-2)CCN1C (stereo not drawn) | -3.5% | 31.6µM*!
C(=N\Nc1nc(-c2ccccc2)cs1)/c1cccnc1 | -8.4% | -8.0%
COc1cc2cc(C(N)=O)c(N)nc2cc1OC | 28.2µM* | 15.8µM*
CC(C)Oc1ccc(CNS(=O)(=O)c2ccc3c(c2)C(C)(C)C(=O)N3C)cc1 | 0.0% | -11.9%
COc1ccccc1N1CCN(C(=O)CCn2cnc3onc(-c4ccc(F)cc4)c3c2=O)CC1 | -0.6% | -1.1%
O=C(Nc1ccc2ccccc2c1)c1nn(C23CC4CC(CC(C4)C2)C3)cc1Br | 4.2% | 10µM*
CC(C)c1ccc(NC(=O)c2cc3c(=O)[nH]c4ccccc4c3n2C)cc1 | -1.7% | -5.0%
CCOc1cc(-c2ccc(OC(=O)c3ccc(OC)cc3)c(OC)c2)cc(=O)c2c(C)oc(C)c12 | -8.3% | 3.3%
COc1ccc2ncc3c(-c4ccc(C)c(C)c4)nn(CC(=O)Nc4ccccc4)c3c2c1 | -3.0% | -27.6%
O=C(Nc1nc2ccccc2s1)c1cc2c(s1)-c1ccccc1OC2 | -1.2% | 12.6µM*
SMILES | Cruzain Triton | Cruzain noTriton
COC(=O)[C@@]1(Cc2ccc(OC)cc2)[C@H]2c3cc(C(=O)N(C)C)n(CCc4c[nH]c5ccc(O)cc45)c3C[C@H]2CN1C(=O)c1ccccc1 | -2.7% | ?
Cc1cc(C)cc(-n2c(SCC(=O)Nc3ccccc3F)nc3c(oc4ccccc43)c2=O)c1 | -2.7% | ?
CCCN(CCC)CCCNC(=O)c1cc2cc3ccc(OC)cc3nc2o1 | 25.1µM* | ?
COc1ccc2oc(=O)c(C(=O)NCCc3c(C)[nH]c4ccc(Br)cc34)cc2c1 | -1.0% | 2.9%
C/C(=C/CCC(C)[C@H]1CC[C@@]2(C)C3=C(CC[C@]12C)[C@@]1(C)CCC(=O)C(C)(C)[C@@H]1CC3)C(=O)O (stereo partly drawn) | -6.1% | 25.1µM*
O=C(O)c1cc2ccc3ccccc3c2oc1=O | ? | 25.1µM*
COc1cc2c(cc1NC(=O)CSc1nc3cc(Cl)ccc3s1)oc1ccccc12 | -3.5% | 7.94µM*
CN(C)S(=O)(=O)c1ccc(C(=O)Nc2ccc(-n3nncc3-c3ccccc3)cc2)cc1 | -0.3% | -15.9%
Cc1c2cccc(Sc3ccccc3)c2c2c3c(cccc13)[S+](c1ccccc1)C2 (stereo not drawn) | 0.9% | 2.51µM*
COC(=O)N/N=C/c1ccc(-c2cccc(Cl)c2)o1 | -10.9% | 1.8%
CN(C)c1ccc(-c2nn3c(-c4ccc(Cl)cc4Cl)nnc3s2)cc1 | 2.1% | ?
COc1ccccc1NC(=O)CCNS(=O)(=O)c1ccc2c(c1)CCCC(=O)N2 | 1.1% | 7.6%
CC(C)(C)c1ccc(/C=N/NC(=S)NCc2ccccc2)cc1 | -5.0% | ?
COc1cc(C(=O)Nc2nc(-c3cc(C)ccc3C)c(C)s2)ccc1OCC(=O)Nc1ccc(F)cc1 | -5.1% | 20µM*
